The results in this text go back to PubChem BioAssay AID651915 (Vanderbilt Specialized Chemistry Center, 2012).

The target in the experiment is Histone deacetylase 5 (Homo sapiens) (UniProt Q9UQL6). Put plainly: inhibitors of recombinant human HDAC5 – biochemical, selectivity assay for E-cadherin restoration project, profiling panel (AID 651915).

The source made the active and inactive calls. No rule for the calls is given here.

Histone deacetylase 5 (Homo sapiens), sequence (Q9UQL6 whole entry, looked up): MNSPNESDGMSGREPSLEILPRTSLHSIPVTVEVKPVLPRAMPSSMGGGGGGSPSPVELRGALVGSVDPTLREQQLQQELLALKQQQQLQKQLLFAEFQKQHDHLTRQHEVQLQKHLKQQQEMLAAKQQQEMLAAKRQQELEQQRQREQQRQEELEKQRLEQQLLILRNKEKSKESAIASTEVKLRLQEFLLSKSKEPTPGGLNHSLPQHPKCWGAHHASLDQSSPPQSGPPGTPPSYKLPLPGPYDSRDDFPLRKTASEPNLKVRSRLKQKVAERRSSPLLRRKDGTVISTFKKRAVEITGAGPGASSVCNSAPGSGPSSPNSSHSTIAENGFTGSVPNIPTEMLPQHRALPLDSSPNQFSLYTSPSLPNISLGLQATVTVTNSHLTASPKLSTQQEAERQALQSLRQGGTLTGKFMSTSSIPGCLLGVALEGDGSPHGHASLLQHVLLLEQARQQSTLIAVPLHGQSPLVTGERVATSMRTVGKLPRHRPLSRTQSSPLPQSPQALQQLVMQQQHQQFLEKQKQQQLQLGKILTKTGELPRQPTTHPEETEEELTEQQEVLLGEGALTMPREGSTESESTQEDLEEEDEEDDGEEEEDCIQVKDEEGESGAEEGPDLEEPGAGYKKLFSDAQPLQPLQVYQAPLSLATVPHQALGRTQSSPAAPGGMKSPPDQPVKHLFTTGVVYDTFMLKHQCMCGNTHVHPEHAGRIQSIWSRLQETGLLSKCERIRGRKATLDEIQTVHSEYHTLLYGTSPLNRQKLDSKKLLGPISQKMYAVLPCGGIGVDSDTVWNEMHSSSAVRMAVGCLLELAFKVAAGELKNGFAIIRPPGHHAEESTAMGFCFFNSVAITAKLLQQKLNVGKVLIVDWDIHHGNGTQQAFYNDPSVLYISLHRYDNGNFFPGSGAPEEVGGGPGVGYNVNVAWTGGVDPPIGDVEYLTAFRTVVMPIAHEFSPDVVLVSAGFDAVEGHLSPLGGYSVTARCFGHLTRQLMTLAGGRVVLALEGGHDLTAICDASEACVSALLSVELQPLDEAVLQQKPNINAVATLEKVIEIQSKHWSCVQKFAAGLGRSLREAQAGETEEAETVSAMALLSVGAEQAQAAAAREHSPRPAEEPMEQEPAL

With `O=C(NCCCNC(=O)c1ccc[nH]c1=O)c1cc(-c2ccccc2)on1`, the result was inactive.
